Only some compounds are listed: those with a hit (about 18% of all), similar ones and a draw of the others.
HepG2 tox – qHTS for Inhibitors of TGF-b: Cytotox Counterscreen; HepG2 CAGA-GFP viability, ATP luminescence, 18 h; Potency, µM (doses to about 46.1 µM), without a hit: at the top dose activity change, negative = cytotoxicity, usual class: cytotoxic; 0.76% of 410,000 active; also: potency is read from the fitted curve at half-maximal effect
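HepG2 CAGA-GFP cells (1000/well, DMEM with 1% FBS) received compound, then TGF-beta at 500 pg/mL final, and were incubated 18 hours at 37 degrees C. Viability was read by CellTiter-Glo luminescence. Media-only wells were set as complete cell-killing and DMSO as no toxicity.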
IL1B secr inh – qHTS for Inhibitors of Inflammasome Signaling: IL-1-beta AlphaLISA Primary Screen; THP-1 LPS/ATP IL-1B secretion, AlphaLISA, 16 h; active compounds read low; activity change, % at 57.5 µM; 4.7% of 360,000 active; AID 743279, 2014; in the data active = activity change below about -50%; inconclusive = mostly about -30% to -49%; also: % is scaled to controls: 0 for no effect and ±100 for the full control effect
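THP-1 cells pretreated 1 hr with compounds (up to 57.5 uM final), then stimulated with LPS (250 ng/mL final) plus ATP (1.25 mM final); secreted IL-1B measured by AlphaLISA after 16 hr, decreased signal indicating inhibition.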
DT40 TDP1 CPT – qHTS for Inhibitors of human tyrosyl-DNA phosphodiesterase 1 (TDP1): qHTS in cells in presence of CPT; chicken DT40 Tdp1-/-;hTDP1 cells + 20 nM CPT, ATP luminescence, 48 h; Potency, µM (series often up to 46.2 µM), for inactives: top-dose activity change, negative = growth inhibition, usual class: inhibitors; 12% of 420,000 active; AID 686979, 2013; also: potency is read from the fitted curve at half-maximal effect; % is scaled to controls: 0 for no effect and ±100 for the full control effect; nearly all actives have a fitted effect of over 55% in size
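Chicken DT40 Tdp1-/- cells complemented with human TDP1, 400 cells/well, exposed to compounds plus 20 nM camptothecin for at least 48 h at 37 C; viability read as ATP content by CellTiter-Glo luminescence.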
TDP1 cell noCPT – qHTS for Inhibitors of human tyrosyl-DNA phosphodiesterase 1 (TDP1): qHTS in cells in absence of CPT | DT40 Tdp1-/- hTDP1 cells, no CPT, ATP luminescence, 48 h | Potency, µM (series often up to 46.2 µM), for the others: at the highest dose activity change, negative = growth inhibition, usual class: inhibitors | 15% of 420,000 active; also: potency is read from the fitted curve at half-maximal effect; % is scaled to controls: 0 for no effect and ±100 for the full control effect; nearly all actives have a fitted effect of over 55% in size
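A cellular qHTS used chicken DT40 cells lacking endogenous Tdp1 but carrying stably transfected human TDP1. Compounds were applied without camptothecin, and cell growth kinetics were judged by ATP-dependent luminescence after ≥48 hr.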
TDP1 block – qHTS Assay for Inhibitors of Tyrosyl-DNA Phosphodiesterase (TDP1). recombinant TDP1, AlphaScreen DNA substrate cleavage. Potency, µM (highest dose often 130 µM), for inactives: top-dose activity change, negative = inhibition, usual class: inhibitors. 0.28% of 350,000 active; also: potency is read from the fitted curve at half-maximal effect; % is scaled to controls: 0 for no effect and ±100 for the full control effect; nearly all actives have a fitted effect of over 40% in size
Target sequence (Q9NUW8 whole entry, looked up): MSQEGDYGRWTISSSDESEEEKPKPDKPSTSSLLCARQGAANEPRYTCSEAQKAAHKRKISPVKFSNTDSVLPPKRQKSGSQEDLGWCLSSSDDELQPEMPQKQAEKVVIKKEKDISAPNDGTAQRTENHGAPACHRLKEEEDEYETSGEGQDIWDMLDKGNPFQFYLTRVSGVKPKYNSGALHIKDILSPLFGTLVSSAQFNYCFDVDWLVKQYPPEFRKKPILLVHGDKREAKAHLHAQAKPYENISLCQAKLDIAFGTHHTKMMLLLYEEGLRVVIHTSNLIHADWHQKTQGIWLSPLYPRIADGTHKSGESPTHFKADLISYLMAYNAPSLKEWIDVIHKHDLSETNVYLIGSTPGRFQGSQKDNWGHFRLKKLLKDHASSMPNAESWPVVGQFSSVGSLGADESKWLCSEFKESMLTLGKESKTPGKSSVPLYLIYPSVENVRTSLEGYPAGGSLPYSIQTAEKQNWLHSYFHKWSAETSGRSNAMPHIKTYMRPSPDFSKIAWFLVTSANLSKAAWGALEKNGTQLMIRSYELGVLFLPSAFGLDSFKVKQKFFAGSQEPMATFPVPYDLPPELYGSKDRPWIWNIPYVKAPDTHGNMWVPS
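Recombinant human Tdp1 (E. coli-expressed, 1 nM final) preincubated with compounds 15 min at room temperature, then 5'-biotin/3'-phosphotyrosine-FITC DNA substrate (15 nM final) added for 5 min. AlphaScreen beads (10 ug/ml final) added 10 min; cleavage lowers signal.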
TGFb inhibitor – qHTS for Inhibitors of TGF-b | HepG2 CAGA-GFP TGF-b/SMAD3 reporter, GFP fluorescence, 18 h; TGF-beta stimulated, 500 pg/mL final | Potency, µM (top dose mostly 46.1 µM), inactives show top-dose activity, negative = inhibition, usual class: inhibitors | 1.2% of 410,000 active; also: potency is read from the fitted curve at half-maximal effect; % is scaled to controls: 0 for no effect and ±100 for the full control effect; nearly all actives have a fitted effect of over 65% in size
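Smad-responsive CAGA-GFP expression was quantified in HEPG2 cells exposed to compounds and 500 pg/mL final TGF-beta for 18 h at 37 degrees C; unstimulated wells defined full inhibition.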
Numbers without * were called inactive; ? = inconclusive; / = not tested or not shown; ! = not confirmed by another sample; [ ] = remark or other dose. Unless noted, calls follow the shape of the dose curve; as a rule, active = well fitted curve in the direction sought with a large enough effect; inconclusive = small, poorly fitted or top-dose-only effect, or another doubt; inactive = no such curve, though single readings can be large; an effect the other way counts as inactive or inconclusive.

SMILES	HepG2 tox	IL1B secr inh	DT40 TDP1 CPT	TDP1 cell noCPT	TDP1 block	TGFb inhibitor
Cc1nc2ccccc2c(=O)n1-c1cc([N+](=O)[O-])cc([N+](=O)[O-])c1	-28%	0	?	?	/	-20%
CSc1ccccc1C(=O)C1CCCN(Cc2ccccn2)C1 (stereo unspecified)	-20%	31	3%	?	5%	-18%
COc1cc(/C=C2/C(=O)NC(=O)N(c3ccc(C)cc3)C2=O)cc(OC)c1OC	26%	/	11%	0%	-1%	30%
COC(=O)[C@@]1(O)C[C@@H]2O[C@@]1(C)n1c3ccccc3c3c4c(c5c6ccccc6n2c5c31)C(=O)NC4	/	/	/	/	3%	/
O=[N+]([O-])c1ccc(C(c2ccc([N+](=O)[O-])cc2)c2ccc([N+](=O)[O-])cc2)cc1	-21%	-7	7.3µM*	12µM*	/	?
O=C1NC[C@H](CCCCN2C[C@@H](Cc3ccccc3)N(CC3CCCCC3)C(=O)C2=O)N(CCC2CCCCC2)C1=O	/	-1	18µM*	13µM*	/	/
Cc1cc(N(CCCl)CCCl)ccc1C=Cc1ccncn1	-9%	-15	2.6µM*	4.6µM*	/	26%
O=C(CSc1ccc(Cl)cc1)NC1=NN(c2ccccc2)C(=O)C1	-8%	18	-20%	3%	10%	?
CCOC(=O)C1(CCc2ccccc2)CCN(Cc2ccc3c(c2)OCCO3)CC1	-21%	8	?	26µM*	0%	-14%
C#CCOc1ccc2c(c1)c(C(C)=O)c(C)n2Cc1ccccc1	6%	-4	-30%	?	0%	-22%
Nc1c(C(=O)NCCN2CCOCC2)c2nc3ccccc3nc2n1Cc1ccccc1	-26%	/	?	23µM*	1%	-29%
CCCCn1nnnc1C(c1cccs1)N1CCC2(CC1)C(=O)NCN2c1ccccc1 (stereo unspecified)	5%	-25	?	?	/	?
COc1cc(C)cc(CN2CC=C(c3ccccc3)CC2)c1O	-24%	-13	16µM*	?	8%	-21%
N#Cc1ccccc1Cn1c(=O)oc2ccccc21	-35%	9	7%	10%	1%	12%
FC(F)(F)c1ccc(Cl)cc1	/	/	/	/	5%	/
CCc1ccccc1NC(=O)NNS(=O)(=O)c1cc(C)ccc1C	0%	3	-1%	2%	4%	85%
Cc1cc(C)c(-c2csc(NC(=O)COC(=O)c3ccc4c(c3)OCO4)n2)c(C)c1	21%	-5	?	26µM*	4%	7%
CCCCCc1nc2ccccc2c(=O)n1-c1ccc(C)cc1	-25%	/	-25%	?	/	-8%
C[C@]12CC[C@H]3[C@@H](CCC4=CC(=O)CC[C@@]43C)[C@@H]1CC[C@@H]2C(=O)CO	-6%	-13	?	10µM*	12%	28%
CCCCN(Cc1ccccc1)C1CCN(CCc2ccccc2)CC1	-85%	-65*	?	?	5%	?
C=CCc1cc(OC)c2c(c1)OCO2	4%	11	-2%	0%	5%	-8%
O=C(Cc1c[nH]c2ccccc12)NNCc1ccc(N(CCCl)CCCl)cc1	4%	16	0.52µM*	0.92µM*	/	5%
COc1ccc2[nH]c(C)c(CCN3CCC(=O)C(C)C3C)c2c1 (stereo unspecified)	-62%	-11	-11%	-14%	4%	?
CC(C)c1ccc(OCC(=O)Nc2cc(-c3nc4ncccc4o3)ccc2Cl)cc1	-33%	/	?	6.5µM*	3%	-1%
CC(C)c1ccc(NC(=O)c2ccc3c(c2)CCN3S(=O)(=O)c2ccccc2)cc1	-18%	/	4.6µM*	5.8µM*	7%	/
SMILES	HepG2 tox	IL1B secr inh	DT40 TDP1 CPT	TDP1 cell noCPT	TDP1 block	TGFb inhibitor
Cc1c(C=O)c2ccccc2n1Cc1ccccc1	-40%	5	-5%	-26%	/	?
Cc1nn(C)c(C)c1-c1cccc2c1CCC(N(C)C)C2 (stereo unspecified)	/	/	/	/	4%	/
OCCN1C2CCC1CC(O)(c1ccc(F)cc1)C2 (stereo unspecified)	3%	-8	1%	-4%	-1%	-6%
Nc1c(C(=O)NCCN2CCOCC2)c2nc3ccccc3nc2n1Cc1ccco1	-44%	-24	?	15µM*	/	2%
O=c1c2ccccc2nc(/C=C/c2ccc(F)cc2)n1-c1ccccn1	5%	7	?	18µM*	-10%	-4%
COc1cc(C[C@H](C)N)c(OC)cc1C	/	/	-15%[92.5 µM]	-19%[92.5 µM]	/	/
C[C@@]12CCC(=O)C[C@@H]1CC[C@@H]1[C@@H]2CC[C@]2(C)C(=O)CC[C@@H]12	/	/	?	?	-7%[56.1 µM]	/
CC1(C)C2C[C@@H](O)[C@]3(C)C(CC[C@@]4(C)[C@H](c5ccoc5)C[C@H]5O[C@]543)[C@@]2(C)[C@@H](O)C[C@H]1O (stereo partly specified)	/	/	-18%[9.04 µM]	-19%[9.04 µM]	9%	/
CN(C[C@H](Cc1ccccc1)N(C[C@H](Cc1ccccc1)N(CCC(C)(C)C)N=O)N=O)N=O	-18%	-1	18µM*	?	5%	2%
CC(C)(C)n1nnnc1C(c1cccc2ccccc12)N1CCC2(CC1)C(=O)NCN2c1ccccc1 (stereo unspecified)	1%	-1	?	?	/	?
Clc1ccc2c(c1)C(c1ccccc1)=NCc1nncn1-2	/	/	1%	-27%	/	/
Cc1cccn2c(=O)c(/C=C(\C#N)c3nc4ccccc4s3)c(Oc3ccc(F)cc3)nc12	11%	/	?	21µM*	-8%	-24%
